# Reference: publication PMC6579518
# Tests used:
# [1] = target: Cytoplasmic 60S subunit biogenesis factor REI1 (UniProt P38344); assay: cross-link between two proteins; cross-linking mass spectrometry
# [2] = target: Large ribosomal subunit protein eL18A (UniProt P0CX49); assay: as above
# [3] = target: Large ribosomal subunit protein eL19A (UniProt P0CX82); assay: as above
# [4] = target: Large ribosomal subunit protein uL2A (UniProt P0CX45); assay: as above
# Large subunit GTPase 1 = Large subunit GTPase 1 (UniProt P53145); assay: as above
# [5] = target: Large ribosomal subunit protein eL20A (UniProt P0CX23); assay: as above
# [6] = target: rRNA biogenesis protein RRP5 (UniProt Q05022); assay: as above
# [7] = target: Large ribosomal subunit protein eL32 (UniProt P38061); assay: as above
# [8] = target: Large ribosomal subunit protein eL37A (UniProt P49166); assay: as above
# [9] = target: Large ribosomal subunit protein uL13B (UniProt P26785); assay: as above
# [10] = target: Shuttling pre-60S factor ECM1 (UniProt P39715); assay: as above
# [11] = target: Nucleolar GTP-binding protein 1 (UniProt Q02892); assay: as above
# [12] = target: Probable metalloprotease ARX1 (UniProt Q03862); assay: as above
# [13] = target: Proteasome-interacting protein CIC1 (UniProt P38779); assay: as above
# [14] = target: Pumilio homology domain family member 6 (UniProt Q04373); assay: as above
# UPF0642 protein YBL028C = UPF0642 protein YBL028C (UniProt P38202); assay: as above
# [15] = target: WD repeat-containing protein JIP5 (UniProt Q06214); assay: as above
# [16] = target: U3 small nucleolar RNA-associated protein 22 (UniProt P53254); assay: cross-link between two proteins; affinity purification or IP with mass spectrometry; cross-linking mass spectrometry
# U3 small nucleolar RNA-associated protein 22, sequence (P53254 whole entry): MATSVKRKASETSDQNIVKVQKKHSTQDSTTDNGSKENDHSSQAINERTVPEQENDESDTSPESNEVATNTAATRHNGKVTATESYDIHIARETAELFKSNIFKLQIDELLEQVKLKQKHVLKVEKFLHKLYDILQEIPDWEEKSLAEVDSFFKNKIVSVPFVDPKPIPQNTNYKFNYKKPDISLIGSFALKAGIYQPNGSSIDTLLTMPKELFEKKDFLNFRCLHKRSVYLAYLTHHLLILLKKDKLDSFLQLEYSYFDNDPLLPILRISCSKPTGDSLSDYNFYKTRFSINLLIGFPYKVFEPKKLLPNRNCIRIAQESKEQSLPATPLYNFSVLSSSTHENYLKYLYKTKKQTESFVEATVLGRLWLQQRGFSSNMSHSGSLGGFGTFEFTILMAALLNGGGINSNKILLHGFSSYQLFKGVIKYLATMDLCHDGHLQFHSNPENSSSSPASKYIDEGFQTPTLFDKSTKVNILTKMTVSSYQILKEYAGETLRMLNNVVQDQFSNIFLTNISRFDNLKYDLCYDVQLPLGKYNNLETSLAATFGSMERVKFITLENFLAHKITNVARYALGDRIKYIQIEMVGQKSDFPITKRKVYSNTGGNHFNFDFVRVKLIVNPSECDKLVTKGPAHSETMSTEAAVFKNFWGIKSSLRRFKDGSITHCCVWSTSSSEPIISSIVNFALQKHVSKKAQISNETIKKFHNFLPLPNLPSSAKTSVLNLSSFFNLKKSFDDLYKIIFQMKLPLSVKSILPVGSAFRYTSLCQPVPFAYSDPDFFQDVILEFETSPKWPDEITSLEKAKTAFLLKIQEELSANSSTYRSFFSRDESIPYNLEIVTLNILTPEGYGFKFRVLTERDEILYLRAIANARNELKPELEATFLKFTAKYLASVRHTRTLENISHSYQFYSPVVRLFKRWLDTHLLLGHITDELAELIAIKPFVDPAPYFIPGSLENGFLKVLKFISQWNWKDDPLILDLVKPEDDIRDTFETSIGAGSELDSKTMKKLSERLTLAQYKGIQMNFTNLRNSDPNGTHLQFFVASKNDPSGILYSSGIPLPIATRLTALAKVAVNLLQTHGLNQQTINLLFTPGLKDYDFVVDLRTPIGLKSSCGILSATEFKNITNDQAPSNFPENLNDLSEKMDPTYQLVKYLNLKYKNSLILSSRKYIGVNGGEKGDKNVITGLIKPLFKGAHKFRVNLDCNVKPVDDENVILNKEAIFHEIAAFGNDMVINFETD
# Large ribosomal subunit protein eL43A, P0CX25, sequence (P0CX25 whole entry): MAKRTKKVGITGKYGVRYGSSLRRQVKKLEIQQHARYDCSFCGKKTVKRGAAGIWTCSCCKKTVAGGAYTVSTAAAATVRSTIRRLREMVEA
# UPF0642 protein YBL028C, sequence (P38202 whole entry): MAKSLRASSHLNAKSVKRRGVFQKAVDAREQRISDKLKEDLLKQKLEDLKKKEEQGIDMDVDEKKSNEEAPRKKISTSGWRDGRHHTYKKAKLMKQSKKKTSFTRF
# Large ribosomal subunit protein eL19A, sequence (P0CX82 whole entry): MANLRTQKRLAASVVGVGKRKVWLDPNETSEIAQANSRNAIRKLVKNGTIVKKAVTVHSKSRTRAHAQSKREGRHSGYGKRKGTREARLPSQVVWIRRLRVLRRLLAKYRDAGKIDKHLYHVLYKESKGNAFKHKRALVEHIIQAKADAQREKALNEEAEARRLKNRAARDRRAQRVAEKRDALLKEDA
# Large ribosomal subunit protein eL20A, sequence (P0CX23 whole entry): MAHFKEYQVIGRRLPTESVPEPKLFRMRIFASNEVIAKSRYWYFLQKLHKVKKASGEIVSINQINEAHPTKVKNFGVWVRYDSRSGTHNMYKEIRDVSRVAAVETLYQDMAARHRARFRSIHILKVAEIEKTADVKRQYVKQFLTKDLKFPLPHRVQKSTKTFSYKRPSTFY
# Large subunit GTPase 1, sequence (P53145 whole entry): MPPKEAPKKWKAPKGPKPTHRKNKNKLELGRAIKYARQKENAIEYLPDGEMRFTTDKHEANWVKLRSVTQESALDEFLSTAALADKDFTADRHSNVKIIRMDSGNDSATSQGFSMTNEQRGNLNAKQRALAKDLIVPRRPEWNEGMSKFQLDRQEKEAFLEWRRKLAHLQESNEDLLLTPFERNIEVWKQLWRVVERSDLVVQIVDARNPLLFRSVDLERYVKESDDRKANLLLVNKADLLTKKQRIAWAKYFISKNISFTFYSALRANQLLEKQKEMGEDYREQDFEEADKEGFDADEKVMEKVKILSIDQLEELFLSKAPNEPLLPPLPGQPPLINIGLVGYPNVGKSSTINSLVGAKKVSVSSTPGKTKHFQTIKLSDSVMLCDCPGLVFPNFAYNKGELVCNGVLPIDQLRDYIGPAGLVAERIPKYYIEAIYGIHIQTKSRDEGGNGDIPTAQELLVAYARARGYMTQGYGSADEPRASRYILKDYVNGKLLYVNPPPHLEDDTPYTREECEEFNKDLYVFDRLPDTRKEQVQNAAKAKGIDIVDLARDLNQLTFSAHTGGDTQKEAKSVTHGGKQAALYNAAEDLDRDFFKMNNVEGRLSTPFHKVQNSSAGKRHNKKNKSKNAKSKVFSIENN
# Large ribosomal subunit protein uL2A, P0CX45, sequence (P0CX45 whole entry): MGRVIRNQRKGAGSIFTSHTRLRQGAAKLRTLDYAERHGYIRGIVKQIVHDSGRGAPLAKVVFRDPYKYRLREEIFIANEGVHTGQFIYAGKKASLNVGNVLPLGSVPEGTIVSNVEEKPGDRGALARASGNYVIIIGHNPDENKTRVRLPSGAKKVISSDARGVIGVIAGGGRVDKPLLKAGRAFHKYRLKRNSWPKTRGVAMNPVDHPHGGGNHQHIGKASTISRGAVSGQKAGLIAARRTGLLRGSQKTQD
# Large ribosomal subunit protein uL2A, sequence (P0CX45 whole entry): as above
# Large ribosomal subunit protein eL18A, sequence (P0CX49 whole entry): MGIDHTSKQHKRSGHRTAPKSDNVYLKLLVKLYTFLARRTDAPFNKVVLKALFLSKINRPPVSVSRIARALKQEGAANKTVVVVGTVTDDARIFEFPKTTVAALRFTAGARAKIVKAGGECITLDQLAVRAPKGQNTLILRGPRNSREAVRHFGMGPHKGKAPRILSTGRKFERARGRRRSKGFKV
# Probable metalloprotease ARX1, sequence (Q03862 whole entry): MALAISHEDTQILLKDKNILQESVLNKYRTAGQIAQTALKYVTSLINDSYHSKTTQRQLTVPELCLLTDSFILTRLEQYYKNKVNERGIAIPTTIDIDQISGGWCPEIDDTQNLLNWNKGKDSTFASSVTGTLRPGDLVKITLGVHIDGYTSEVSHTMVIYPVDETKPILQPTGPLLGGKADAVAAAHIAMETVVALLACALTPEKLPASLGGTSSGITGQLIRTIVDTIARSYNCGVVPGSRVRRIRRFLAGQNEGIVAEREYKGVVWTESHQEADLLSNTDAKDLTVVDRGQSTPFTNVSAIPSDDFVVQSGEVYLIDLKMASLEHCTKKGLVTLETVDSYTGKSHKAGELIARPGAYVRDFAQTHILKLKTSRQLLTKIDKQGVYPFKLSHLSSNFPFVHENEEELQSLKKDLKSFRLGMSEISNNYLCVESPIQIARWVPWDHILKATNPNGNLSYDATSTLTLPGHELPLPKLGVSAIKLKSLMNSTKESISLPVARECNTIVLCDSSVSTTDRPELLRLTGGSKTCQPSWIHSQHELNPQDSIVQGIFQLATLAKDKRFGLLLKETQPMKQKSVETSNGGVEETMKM
# Large ribosomal subunit protein eL32, sequence (P38061 whole entry): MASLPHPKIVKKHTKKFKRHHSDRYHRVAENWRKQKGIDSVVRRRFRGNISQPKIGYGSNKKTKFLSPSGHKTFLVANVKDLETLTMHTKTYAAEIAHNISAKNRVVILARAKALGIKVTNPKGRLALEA
# Large ribosomal subunit protein uL1A, P0CX43, sequence (P0CX43 whole entry): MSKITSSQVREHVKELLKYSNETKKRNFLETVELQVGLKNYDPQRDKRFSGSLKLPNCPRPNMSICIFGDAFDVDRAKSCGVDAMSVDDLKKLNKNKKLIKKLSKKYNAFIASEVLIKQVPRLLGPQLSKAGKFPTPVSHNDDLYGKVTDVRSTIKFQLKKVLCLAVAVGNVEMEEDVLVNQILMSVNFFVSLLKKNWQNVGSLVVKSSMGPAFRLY
# Large ribosomal subunit protein uL13A, P26784, sequence (P26784 whole entry): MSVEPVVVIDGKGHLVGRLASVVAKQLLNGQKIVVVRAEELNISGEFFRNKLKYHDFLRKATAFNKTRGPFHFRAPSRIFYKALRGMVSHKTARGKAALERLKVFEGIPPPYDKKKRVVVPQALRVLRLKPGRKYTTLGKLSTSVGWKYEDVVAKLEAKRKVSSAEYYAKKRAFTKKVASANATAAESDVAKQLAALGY
# Large ribosomal subunit protein eL29, P05747, sequence (P05747 whole entry): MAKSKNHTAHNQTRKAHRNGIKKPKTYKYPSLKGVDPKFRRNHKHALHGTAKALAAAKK
# Large ribosomal subunit protein uL14A, P0CX41, sequence (P0CX41 whole entry): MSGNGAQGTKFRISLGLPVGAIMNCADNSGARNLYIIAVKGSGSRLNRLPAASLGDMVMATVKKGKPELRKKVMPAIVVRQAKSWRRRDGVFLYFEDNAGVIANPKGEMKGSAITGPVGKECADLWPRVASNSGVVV
# Large ribosomal subunit protein eL15A, P05748, sequence (P05748 whole entry): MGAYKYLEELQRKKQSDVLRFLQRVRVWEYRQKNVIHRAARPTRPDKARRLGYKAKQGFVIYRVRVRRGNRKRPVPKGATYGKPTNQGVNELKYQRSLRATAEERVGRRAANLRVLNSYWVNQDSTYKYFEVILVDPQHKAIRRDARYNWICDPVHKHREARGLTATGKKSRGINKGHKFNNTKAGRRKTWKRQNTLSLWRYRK
# Large ribosomal subunit protein eL37A, sequence (P49166 whole entry): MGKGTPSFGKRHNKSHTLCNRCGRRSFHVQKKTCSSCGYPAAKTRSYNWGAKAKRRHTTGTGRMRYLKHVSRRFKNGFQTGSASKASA
substance,measurement,setting,value
"Large ribosomal subunit protein eL24A, P04449",listed as a hit,[1],yes
"Large ribosomal subunit protein eL29, P05747",listed as a hit,[2],yes
"Large ribosomal subunit protein uL15, P02406",listed as a hit,[2],yes
"Large ribosomal subunit protein eL43A, P0CX25",listed as a hit,[3],yes
same,listed as a hit,[4],yes
same,listed as a hit,Large subunit GTPase 1,yes
"Ubiquitin-ribosomal protein eS31 fusion protein, P05759",listed as a hit,[3],yes
"Large ribosomal subunit protein eL33A, P05744",listed as a hit,[5],yes
"Large ribosomal subunit protein uL30A, P05737",listed as a hit,[5],yes
same,listed as a hit,[6],yes
"27S pre-rRNA (guanosine(2922)-2'-O)-methyltransferase, P25582",listed as a hit,[7],yes
"Large ribosomal subunit protein uL29A, P0CX84",listed as a hit,[8],yes
"Large ribosomal subunit protein eL15A, P05748",listed as a hit,[9],yes
"Large ribosomal subunit protein uL14A, P0CX41",listed as a hit,[4],yes
"Large ribosomal subunit protein uL2A, P0CX45",listed as a hit,Large subunit GTPase 1,yes
same,listed as a hit,[10],yes
"Pescadillo homolog, P53261",listed as a hit,[11],yes
"Large ribosomal subunit protein uL24A, P05743",listed as a hit,[12],yes
"Cytoplasmic 60S subunit biogenesis factor REI1, P38344",listed as a hit,[12],yes
"Large ribosomal subunit protein uL13A, P26784",listed as a hit,[13],yes
"Large ribosomal subunit protein uL5A, P0C0W9",listed as a hit,[14],yes
"Large ribosomal subunit protein uL3, P14126",listed as a hit,UPF0642 protein YBL028C,yes
"Large ribosomal subunit protein uL6A, P05738",listed as a hit,UPF0642 protein YBL028C,yes
"Large ribosomal subunit protein uL1A, P0CX43",listed as a hit,[15],yes
"Heat shock protein SSA1, P10591",listed as a hit,[16],yes
